In PubChem BioAssay (EPA / NIEHS) one finds outcome and AC50 data, which are given here for 3 compounds.

SMILES strings stand for the structures. Activity calls are given as the source filed them. The calls were made as follows: active = hit-call score of the fitted dose curve at least 0.9, where 1 is the maximum; inactive = score below 0.9.

Holding throughout (details): mRNA level, 48 h; actives raise or lower the signal
Read-out in assay [1]: Bcl-2 (BID) gene, BID (gene 637)
The assay is described as follows: LTEA_HepaRG_BID: Life Technologies and Expression Analysis (LTEA) Assay for Bcl-2 (BID) gene using HepaRG (AID 2283476). The method in brief:
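Gene expression by qRT-PCR in HepaRG cells after 48 h exposure, duplicate wells, eight half-log concentrations topping at 100 uM in 0.5% DMSO. Normalized to ACTB, GAPDH, POLR2A; bidirectional fitting relative to DMSO.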

Read-out in a further assay: Caspase-3 (Homo sapiens) (UniProt P42574)
Nature of the assay: LTEA_HepaRG_CASP3: Life Technologies and Expression Analysis (LTEA) Assay for cysteine-aspartic acid protease (CASP3) using HepaRG (AID 2283477). The method in brief:
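In HepaRG liver cells dosed for 48 h at up to 100 uM (eight-point, duplicate), CASP3 expression changes are scored by qRT-PCR. Activity is fitted in both directions with 0.5% DMSO as baseline.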

Read-out in assay [2]: Cytochrome P450 (CYP24A1), CYP24A1 (gene 1591)
The assay is described as follows: LTEA_HepaRG_CYP24A1: Life Technologies and Expression Analysis (LTEA) Assay for Cytochrome P450 (CYP24A1) using HepaRG (AID 2283478). The method in brief: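 Human liver HepaRG cultures receive each chemical for 48 h across an eight-point half-log series topping at 100 uM in 0.5% DMSO. Induction or suppression of CYP24A1 mRNA is scored relative to vehicle after housekeeping-gene normalization.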

Read-out in assay [3]: Cytochrome P450 (CYP1A2), CYP1A2 (gene 1544)
Nature of the assay: LTEA_HepaRG_CYP1A2: Life Technologies and Expression Analysis (LTEA) Assay for Cytochrome P450 (CYP1A2) using HepaRG (AID 2283479). In outline: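 Assesses CYP1A2 mRNA in human HepaRG liver cells after 48 h chemical exposure at up to 100 uM. Values come from qRT-PCR with bidirectional curve fitting relative to DMSO.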

Read-out in assay [4]: cysteine-aspartic acid protease (CASP8), CASP8 (gene 841)
The assay is described as follows: LTEA_HepaRG_CASP8: Life Technologies and Expression Analysis (LTEA) Assay for cysteine-aspartic acid protease (CASP8) using HepaRG (AID 2283480). In outline: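 Differentiated HepaRG cells in serum-free induction medium, 48 h exposure, eight-point half-log series from 100 uM in 0.5% DMSO, duplicates. CASP8 mRNA by qRT-PCR, normalized to ACTB, GAPDH, POLR2A; bidirectional fit versus DMSO.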

Read-out in assay [5]: Cytochrome P450 (CYP2B6), CYP2B6 (gene 1555)
The assay is described as follows: LTEA_HepaRG_CYP2B6: Life Technologies and Expression Analysis (LTEA) Assay for Cytochrome P450 (CYP2B6) using HepaRG (AID 2283481). In outline:
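Using 48 h treatment of HepaRG cells in serum-free induction medium, concentrations spanned half-log steps from 100 uM in 0.5% DMSO vehicle. CYP2B6 mRNA induction or loss is scored by qRT-PCR against DMSO.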

Read-out in assay [6]: Cytochrome P450 2C19 (Homo sapiens) (UniProt P33261)
The assay is described as follows: LTEA_HepaRG_CYP2C19: Life Technologies and Expression Analysis (LTEA) Assay for CYP2C19 using HepaRG (AID 2283482). The method in brief: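 Human HepaRG liver cells received test chemicals for 48 h (highest 100 uM, half-log dilutions in 0.5% DMSO). CYP2C19 mRNA induction or loss is read by multiplexed qRT-PCR and fitted in both directions versus vehicle.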

Read-out in another assay: CYP2C8 (gene 1558)
Nature of the assay: LTEA_HepaRG_CYP2C8: Life Technologies and Expression Analysis (LTEA) Assay for CYP2C8 using HepaRG (AID 2283483). The method in brief:
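Differentiated HepaRG cells in serum-free induction medium exposed 48 h in duplicate to 8 half-log concentrations from 100 uM in 0.5% DMSO. CYP2C8 mRNA by qRT-PCR normalized to ACTB, GAPDH, POLR2A; bidirectional fit versus DMSO.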

Read-out in another assay: CYP2C9 (gene 1559)
The assay is described as follows: LTEA_HepaRG_CYP2C9: Life Technologies and Expression Analysis (LTEA) Assay for CYP2C9 using HepaRG (AID 2283484). The method in brief:
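Differentiated human HepaRG cells in serum-free induction medium were exposed 48 h to chemicals in 8-point half-log series from 100 uM (0.5% DMSO), in duplicate. CYP2C9 mRNA was measured by qRT-PCR, normalized to ACTB/GAPDH/POLR2A, with bidirectional fitting versus DMSO.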

Read-out in another assay: CYP2E1 (gene 1571)
Nature of the assay: LTEA_HepaRG_CYP2E1: Life Technologies and Expression Analysis (LTEA) Assay for CYP2E1 using HepaRG (AID 2283485). In outline:
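HepaRG cells, plated 48 h, then exposed 48 h in serum-free induction medium to eight half-log concentrations from 100 uM in 0.5% DMSO, duplicate. CYP2E1 mRNA by qRT-PCR, normalized to ACTB/GAPDH/POLR2A; bidirectional fit versus DMSO.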

Read-out in a further assay: CYP4A11 (gene 1579)
Nature of the assay: LTEA_HepaRG_CYP4A11: Life Technologies and Expression Analysis (LTEA) Assay for CYP4A11 using HepaRG (AID 2283486). The method in brief: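 Readout is CYP4A11 mRNA induction or suppression (qRT-PCR, ACTB/GAPDH/POLR2A normalization) in human HepaRG cells after 48 h chemical treatment, concentrations to 100 uM in 0.5% DMSO, fitted bidirectionally against vehicle.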

Read-out in assay [7]: Cytochrome P450 3A4 (Homo sapiens) (UniProt P08684)
Nature of the assay: LTEA_HepaRG_CYP3A4: Life Technologies and Expression Analysis (LTEA) Assay for CYP3A4 using HepaRG (AID 2283487). In outline: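 Differentiated HepaRG cells in serum-free induction medium exposed in duplicate for 48 h to 8 half-log concentrations up to 100 uM in 0.5% DMSO. CYP3A4 mRNA measured by qRT-PCR normalized to ACTB, GAPDH and POLR2A; bidirectional fit versus DMSO.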

Read-out in assay [8]: DNA damage-inducible transcript 3 (DDIT3), DDIT3 (gene 1649)
Nature of the assay: LTEA_HepaRG_DDIT3: Life Technologies and Expression Analysis (LTEA) Assay for DNA damage-inducible transcript 3 (DDIT3) using HepaRG (AID 2283488). In outline: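 HepaRG cells, 48 h after plating, exposed 48 h in serum-free induction medium to 8 half-log concentrations up to 100 uM in 0.5% DMSO, in duplicate. DDIT3 mRNA measured by TaqMan qRT-PCR, normalized to ACTB, GAPDH and POLR2A. Fitted bidirectionally against DMSO.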

Read-out in assay [9]: Pro-epidermal growth factor (Homo sapiens) (UniProt P01133)
Nature of the assay: LTEA_HepaRG_EGF: Life Technologies and Expression Analysis (LTEA) Assay for Epidermal growth factor (EGF) using HepaRG (AID 2283489). In outline:
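EGF expression changes in human HepaRG cells are scored by bidirectional fitting relative to 0.5% DMSO controls. Chemicals are tested at eight half-log concentrations up to 100 uM for 48 h in serum-free induction medium.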

Read-out in assay [10]: Early growth response protein 1 (EGR1) transcription factor, EGR1 (gene 1958)
Nature of the assay: LTEA_HepaRG_EGR1: Life Technologies and Expression Analysis (LTEA) Assay for Early growth response protein 1 (EGR1) transcription factor using HepaRG (AID 2283490). In outline: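 Differentiated HepaRG cells in serum-free induction medium exposed 48 hours, duplicate, to 8 half-log concentrations up to 100 uM in 0.5% DMSO. EGR1 mRNA measured by TaqMan qRT-PCR, normalized to ACTB, GAPDH, POLR2A; bidirectional fit versus DMSO.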

Read-out in assay [11]: Ezrin (EZR), EZR (gene 7430)
Nature of the assay: LTEA_HepaRG_EZR: Life Technologies and Expression Analysis (LTEA) Assay for Ezrin (EZR) using HepaRG (AID 2283491). The method in brief: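 Differentiated human HepaRG cells, 48 h after plating, were exposed in serum-free induction medium for 48 hours to eight half-log concentrations up to 100 uM in 0.5% DMSO. EZR mRNA was measured by TaqMan qRT-PCR, normalized to ACTB, GAPDH and POLR2A, and fitted bidirectionally against DMSO.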

Read-out in assay [12]: Cytochrome P450 3A7 (Homo sapiens) (UniProt P24462)
Nature of the assay: LTEA_HepaRG_CYP3A7: Life Technologies and Expression Analysis (LTEA) Assay for CYP3A7 using HepaRG (AID 2283492). In outline:
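Cells were thawed, plated, cultured 48 h, then treated for a further 48 h with chemicals (eight-point half-log series from 100 uM, 0.5% DMSO). RNA was isolated and CYP3A7 expression quantified by qRT-PCR normalised to ACTB, GAPDH and POLR2A.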

Read-out in a further assay: CYP3A5 (gene 1577)
The assay is described as follows: LTEA_HepaRG_CYP3A5: Life Technologies and Expression Analysis (LTEA) Assay for CYP3A5 using HepaRG (AID 2283493). The method in brief: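 HepaRG cells, plated 48 h then in serum-free induction medium, dosed in duplicate for 48 h with eight half-log concentrations up to 100 uM in 0.5% DMSO. Gene mRNA by Fluidigm TaqMan qRT-PCR, normalized to ACTB, GAPDH, POLR2A.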

Read-out in assay [13]: Fatty Acid-Binding Protein 1 (FABP1), FABP1 (gene 2168)
The assay is described as follows: LTEA_HepaRG_FABP1: Life Technologies and Expression Analysis (LTEA) Assay for Fatty Acid-Binding Protein 1 (FABP1) using HepaRG (AID 2283494). In outline: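 Differentiated human HepaRG cells exposed 48 h in serum-free induction medium to eight half-log concentrations up to 100 uM (0.5% DMSO), duplicate. FABP1 mRNA by qRT-PCR, normalised to ACTB, GAPDH, POLR2A; bidirectional fitting against DMSO.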

Read-out in assay [14]: Cytochrome P450 4A22 (Homo sapiens) (UniProt Q5TCH4)
The assay is described as follows: LTEA_HepaRG_CYP4A22: Life Technologies and Expression Analysis (LTEA) Assay for Cytochrome P450 4A22 (CYP4A22) using HepaRG (AID 2283495). The method in brief:
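Cryopreserved HepaRG cells, plated and cultured 48 h, then switched to serum-free induction medium and treated 48 h (duplicates, up to 100 uM, half-log steps, 0.5% DMSO). Expression change of CYP4A22 was fitted bidirectionally against vehicle.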

Sequence of Cytochrome P450 2C19 (Homo sapiens) (P33261 whole entry, looked up): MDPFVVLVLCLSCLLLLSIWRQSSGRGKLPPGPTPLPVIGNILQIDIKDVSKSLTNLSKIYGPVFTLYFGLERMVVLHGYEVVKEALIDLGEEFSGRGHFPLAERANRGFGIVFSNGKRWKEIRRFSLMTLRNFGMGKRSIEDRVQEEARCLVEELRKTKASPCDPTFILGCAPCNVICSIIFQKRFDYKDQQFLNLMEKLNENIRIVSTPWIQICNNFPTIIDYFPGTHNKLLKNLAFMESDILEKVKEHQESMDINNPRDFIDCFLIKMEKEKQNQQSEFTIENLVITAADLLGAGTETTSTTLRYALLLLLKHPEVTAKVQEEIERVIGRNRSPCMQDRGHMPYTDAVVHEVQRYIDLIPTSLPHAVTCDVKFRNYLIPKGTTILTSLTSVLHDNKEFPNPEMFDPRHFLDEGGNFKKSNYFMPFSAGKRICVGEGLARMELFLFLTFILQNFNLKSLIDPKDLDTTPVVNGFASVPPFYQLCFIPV
Sequence of Cytochrome P450 3A4 (Homo sapiens) (P08684 whole entry, looked up): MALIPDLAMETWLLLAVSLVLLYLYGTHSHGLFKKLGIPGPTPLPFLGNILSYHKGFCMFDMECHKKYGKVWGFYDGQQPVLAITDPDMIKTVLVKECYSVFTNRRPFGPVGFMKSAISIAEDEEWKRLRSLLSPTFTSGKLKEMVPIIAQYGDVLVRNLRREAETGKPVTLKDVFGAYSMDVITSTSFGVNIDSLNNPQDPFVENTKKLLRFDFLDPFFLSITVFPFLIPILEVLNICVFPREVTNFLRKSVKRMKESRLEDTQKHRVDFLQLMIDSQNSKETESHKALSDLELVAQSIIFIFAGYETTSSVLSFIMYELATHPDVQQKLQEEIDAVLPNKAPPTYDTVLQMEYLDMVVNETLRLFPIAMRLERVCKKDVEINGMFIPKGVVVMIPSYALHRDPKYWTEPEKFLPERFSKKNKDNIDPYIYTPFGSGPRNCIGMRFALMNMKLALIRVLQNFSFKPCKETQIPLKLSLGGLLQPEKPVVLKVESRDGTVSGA
Sequence of Caspase-3 (Homo sapiens) (P42574 whole entry, looked up): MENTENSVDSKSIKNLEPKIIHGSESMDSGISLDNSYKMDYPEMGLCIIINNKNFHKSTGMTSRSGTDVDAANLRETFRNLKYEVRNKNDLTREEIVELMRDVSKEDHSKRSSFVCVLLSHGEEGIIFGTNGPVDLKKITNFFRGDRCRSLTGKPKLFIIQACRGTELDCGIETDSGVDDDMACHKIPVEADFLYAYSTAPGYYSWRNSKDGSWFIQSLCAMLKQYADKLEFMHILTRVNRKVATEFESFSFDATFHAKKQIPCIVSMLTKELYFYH
Sequence of Cytochrome P450 3A7 (Homo sapiens) (P24462 whole entry, looked up): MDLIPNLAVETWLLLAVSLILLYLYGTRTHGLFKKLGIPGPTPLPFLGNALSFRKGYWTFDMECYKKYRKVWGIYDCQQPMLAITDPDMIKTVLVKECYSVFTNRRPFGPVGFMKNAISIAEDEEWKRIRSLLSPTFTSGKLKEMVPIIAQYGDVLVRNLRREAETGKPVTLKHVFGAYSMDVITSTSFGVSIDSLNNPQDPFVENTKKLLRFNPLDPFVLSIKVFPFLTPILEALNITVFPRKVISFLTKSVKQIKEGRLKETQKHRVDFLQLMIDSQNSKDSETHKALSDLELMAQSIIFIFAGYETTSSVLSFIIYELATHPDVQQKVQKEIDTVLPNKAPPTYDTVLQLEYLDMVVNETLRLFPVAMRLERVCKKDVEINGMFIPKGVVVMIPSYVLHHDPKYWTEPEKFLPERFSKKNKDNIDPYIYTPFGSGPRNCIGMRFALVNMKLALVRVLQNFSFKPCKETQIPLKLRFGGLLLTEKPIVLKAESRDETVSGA

Consider `CC(COc1ccc(Oc2ccccc2)cc1)Oc1ccccn1` (stereo not drawn), for which the result (in assay [1]; with Caspase-3 (Homo sapiens); in [2]; in [4]; in [6]; with CYP2C8 (gene 1558)) was inactive. For the same compound, the outcome (with CYP2C9 (gene 1559); in assay [8]; in assay [10]; in assay [11]; in assay [12]; with CYP3A5 (gene 1577)) was inactive. The outcome in assay [13] and in assay [14] was inactive. The AC50 was 13.1 µM (active) in assay [3]; 3.68 µM (active) in assay [5]; 35.7 µM (active) with CYP2E1 (gene 1571); 12.5 µM (active) in the assay with CYP4A11 (gene 1579); 11.8 µM (active) in [7]; 31.5 µM (active) in assay [9].

With `COP(=O)(OC)OC(Br)C(Cl)(Cl)Br` (stereo not drawn), the outcome (in [1]; with Caspase-3 (Homo sapiens); in assay [2]; in assay [4]; in assay [6]; with CYP2C8 (gene 1558)) was inactive. In addition, the compound was classed as inactive (with CYP2C9 (gene 1559); with CYP2E1 (gene 1571); in the assay with CYP4A11 (gene 1579); in assay [7]; in [8]; in assay [9]). Also, the compound was called inactive (in [10]; in [11]; in assay [12]; with CYP3A5 (gene 1577); in assay [14]). The half-maximal activity concentration (AC50) in assay [3] is 26.3 µM (active); in assay [5] it was 2.45 µM (active).

As for `CC(C1CC1)C(O)(Cn1cncn1)c1ccc(Cl)cc1` (stereo not drawn), the result (in [1]; with Caspase-3 (Homo sapiens); in assay [2]; in assay [3]; in assay [4]; in assay [9]) was inactive. In addition, the result (in assay [10]; in assay [11]; with CYP3A5 (gene 1577)) was inactive. Further, the AC50 is 1.06 µM (active) in assay [5]; 12.8 µM (active) in [6]; 0.327 µM (active) with CYP2C8 (gene 1558); 49.5 µM (active) with CYP2E1 (gene 1571); 49.8 µM (active) in the assay with CYP4A11 (gene 1579); 3.9 µM (active) in assay [7]. Also, the AC50 in assay [8] was 72.3 µM (active); in assay [12] it was 2.25 µM (active); in assay [13], 12.5 µM (active); in assay [14], 44.9 µM (active).

A word on the AC50: it is the concentration giving half of the maximal activity seen.
